High-throughput results: PubChem BioAssay, National Center for Advancing Translational Sciences (NCATS)
PLK1 PBD inh – inhibitors of human PLK1 polo-box domain binding. P53350. Plk1 PBD binding of FITC phosphopeptide, fluorescence polarization. Potency, µM, for inactives: max response, negative = inhibition, usual class: inhibitors. 360,000 compounds, 2.8% hits; also: series mostly up to about 57 µM; % is scaled to controls: 0 for no effect and ±100 for the full control effect; nearly all actives have a fitted effect of over 65% in size
Target sequence (P53350 whole entry, looked up, the tested form may be a part): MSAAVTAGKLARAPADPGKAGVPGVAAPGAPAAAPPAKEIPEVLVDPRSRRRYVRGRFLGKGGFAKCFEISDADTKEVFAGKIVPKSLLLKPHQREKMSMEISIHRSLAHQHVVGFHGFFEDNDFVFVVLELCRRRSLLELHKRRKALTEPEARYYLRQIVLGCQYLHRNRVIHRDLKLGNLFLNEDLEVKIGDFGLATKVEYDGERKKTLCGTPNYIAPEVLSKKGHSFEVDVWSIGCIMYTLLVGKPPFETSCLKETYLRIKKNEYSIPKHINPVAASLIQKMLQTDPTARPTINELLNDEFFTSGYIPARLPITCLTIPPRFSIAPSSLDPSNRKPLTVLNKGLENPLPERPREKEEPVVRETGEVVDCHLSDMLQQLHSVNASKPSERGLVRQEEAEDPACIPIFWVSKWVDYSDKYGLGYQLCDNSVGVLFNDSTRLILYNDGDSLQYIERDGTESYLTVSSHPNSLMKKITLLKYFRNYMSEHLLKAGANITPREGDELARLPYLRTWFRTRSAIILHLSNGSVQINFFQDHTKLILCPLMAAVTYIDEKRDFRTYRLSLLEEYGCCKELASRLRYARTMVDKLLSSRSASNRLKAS
Sfp PPTase inh – inhibitors of Bacillus subtilis Sfp phosphopantetheinyl transferase. Potency, µM, for the others: largest response in the series, negative = inhibition, hits mostly inhibitors. 310,000 compounds, 3.5% hits. Biochemical Sfp PPTase activity, qHTS. Q9F4F7;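 also: the enzyme is Sfp with the accession as filed and its product quenches rhodamine fluorescence; 0% = enzyme reaction without inhibitor and -100% = no enzyme wells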
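Fluorescence-quenching assay: 15 nM Sfp-PPTase preincubated 15 min at room temperature with compound, then 5 uM rhodamine-CoA and 12.5 uM BHQ-2-labelled YbbR peptide added. Fluorescence (ex 525/em 598 nm) read at start and after 30 min; difference gives rate.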
G9a inh – inhibitors of human histone lysine methyltransferase G9a | Q96KQ7 | G9a H3K9 monomethylation, AlphaScreen, 2 h | Potency, µM (series often up to 102 µM), for the others: top-dose activity, negative = inhibition, actives largely listed as inhibitors | 350,000 compounds, 8.8% hits; also: % is scaled to controls: 0 for no effect and ±100 for the full control effect; nearly all actives have a fitted effect of over 75% in size
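Enzyme 20 nM + cpd, 15 min RT; add b-H3K9 pep 500 nM / SAM 20 uM; 2 h RT; anti-H3K9me1 Ab 0.5 ug/mL + SA donor / anti-rabbit acceptor beads 20 ug/mL each, 10 min; AlphaScreen read.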
HP1b binding inh – inhibitors of HP1-beta chromodomain binding to methylated histone tails; AlphaScreen HP1-beta / biotin-H3K9me3 peptide binding; 390,000 compounds, 0.56% hits; P83916; Potency, µM (doses to about 114 µM), for the others: top-dose activity change, negative = inhibition, actives largely listed as inhibitors; AID 540317; also: nearly all actives have a fitted effect of over 70% in size
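HP1-beta protein (50 nM final) preincubated 30 min at room temperature with biotinylated H3(1-18)K9me3 peptide (50 nM) in PBS pH 7.4, 0.01% Tween-20, then compound added for 30 min. AlphaScreen streptavidin donor/nickel chelate acceptor beads (10 ug/mL final), 30 min dark, luminescence read.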
BAZ2B block – blocks human BAZ2B; 360,000 compounds, 4.4% hits; Q9UIF8; Potency, µM (series often up to 114 µM), for inactives: at the highest dose activity change, negative = inhibition, most hits filed as inhibitors; AlphaScreen BAZ2B-H3K14Ac peptide displacement; also: % is scaled to controls: 0 for no effect and ±100 for the full control effect; nearly all actives have a fitted effect of over 60% in size
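AlphaScreen displacement of biotin-H3(5-23)K14Ac peptide (50 nM final) from BAZ2B (50 nM final) in PBS pH 7.4, 0.01% Tween-20; complex preformed 30 min RT, then compounds (top 110 uM) 30 min RT, beads 20 min dark.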
JMJD2A Tudor – JMJD2A Tudor domain (human) inhibition. Potency, µM (highest dose often 114 µM), without a hit: top-dose activity change, negative = inhibition, usual class: inhibitors. AlphaScreen JMJD2A-Tudor / H3K4me3 peptide binding. 390,000 compounds, 4.4% hits. O75164; also: % is scaled to controls: 0 for no effect and ±100 for the full control effect; nearly all actives have a fitted effect of over 50% in size
* hit, by the source's call; ? = inconclusive; . = no result given; [ ] = remark or other dose. Shown are actives, neighbours in structure and some others; about 12% of the full set was active somewhere. Calls follow the shape of the dose curve; as a rule, active = well fitted curve in the direction sought with a large enough effect; inconclusive = small, poorly fitted or top-dose-only effect, or another doubt; inactive = no such curve, though single readings can be large; an effect the other way counts as inactive or inconclusive. Potency is read from the fitted curve at half-maximal effect.

SMILES | PLK1 PBD inh | Sfp PPTase inh | G9a inh | HP1b binding inh | BAZ2B block | JMJD2A Tudor
Cc1c(C#N)c(NC(=O)CCl)n(Cc2ccccc2)c1C | 0% | 8% | 56µM* | 10% | ? | -1%
COc1ccc(C2(C(=O)Nc3ccc(C)cc3)CCOCC2)cc1 | -12% | 6% | 1% | 27% | -2% | -6%
CCOC(=O)c1c(C)[nH]c(CCC(=O)NCc2ccccc2Cl)c1C | . | . | -1%[59 µM] | 13%[57 µM] | -14% | -19%
NC(=O)c1sc2nc(-c3cccnc3)ccc2c1N | -13% | ? | 10µM* | 35% | -28% | -17%
COc1cccc(C2NC(=O)NC(O)(C(F)(F)F)C2C(=O)c2cccnc2)c1OC (stereo not given) | -9% | 8% | 50µM* | 20% | 18% | -23%
CCOC(=O)c1ccc(NC(=O)CCn2nnc3ccccc32)cc1 | 0% | 2% | -3%[59 µM] | 32% | 1% | 2%
COc1ccc(-n2c(Cc3cccn3C)nnc2SCC(=O)Nc2ccc(C)c(Cl)c2)cc1 | 0% | -6% | 45µM* | -8% | ? | ?
Clc1ccc(N=C2SCCS2)cc1 | -1% | -2% | 3%[59 µM] | 69% | 18% | 10%
Cc1ccc2c(c1)NC(=O)C(CC(=O)NCCCN1CCCC1=O)O2 (stereo not given) | 30µM* | 2% | ? | 15% | ? | ?
COC(=O)[C@H](C)NC(=O)C/C=C\[C@@H](C)[C@H]1C=C[C@H](O)[C@@H](CO)O1 | . | -3% | . | . | . | .
CCC(C)NC(=O)c1sc2ncccc2c1-n1c(C)ccc1C (stereo not given) | . | . | -5%[59 µM] | 2%[57 µM] | -7% | -15%
CCN1C(=O)[C@H]2[C@H]3[C@H](O)[C@H](O)C/C(=N/OC/C=C(\C)CCC=C(C)C)[C@H]3CC[C@@H]2C1=O | . | 7% | . | . | . | .
CC(=O)OCON[N+]([O-])=NC1CCCCC1 | . | 7% | . | ? | . | 20µM*
Cc1nn(-c2cc(N3CCCCCC3)ccc2[N+](=O)[O-])c(=O)c2ccccc12 | 1% | 1% | -8% | -14% | -32%[57.1 µM] | ?
Cc1ccc(NC(=O)Cn2nc(N3CCN(c4ccccc4)CC3)ccc2=O)cc1F | . | . | -33%[59 µM] | 5% | -34% | -36%
COc1ccc(NC(=O)c2c(NCc3cccc(OC)c3)sc3c2CCC3)cc1 | . | . | 14µM* | -6% | -5% | -29%
CSc1nc2cc(C)nn2c(-c2ccccc2)c1C#N | 4% | 8% | 45% | 39% | 14% | -12%
COc1ccc(NC(=O)c2ccc(COc3ccccc3)o2)cc1 | 11µM* | -1% | -4%[59 µM] | ? | -28% | ?
CCOc1ccc(NC(=O)Cn2nnc(-c3ccccc3NC(=O)c3cccs3)n2)cc1 | ? | ? | -14% | -5% | -28% | 56µM*
CC(C)(C)C1=CC=C(C(C)(C)C)C(=O)C1=O | . | 1.6µM* | 2.2µM* | . | -16% | .
CCN(Cc1ccccc1)Cc1c(O)ccc2c(=O)c(-c3ccc(Cl)cc3)coc12 | . | . | -2%[59 µM] | 7% | 4% | -11%
C#CCOCCOCCOCCNc1nc(N2CCOCC2)nc(N2CCN(C(=O)[C@H](CCCCN)n3cc(CCCC)nn3)CC2)n1 | -11% | . | . | 21% | . | -20%
COc1cccc(C(=O)NCCS(=O)(=O)NCCc2ccccc2)c1 | -7% | . | 45µM* | 23% | 6% | -3%
O=C(c1cccc2nc3ccccc3nc12)N1CCOCC1 | ? | 13% | 6%[12.7 µM] | -13% | -9% | 79µM*
O=C1c2ccccc2C(Nc2cccc(C(F)(F)F)c2)N1Cc1ccco1 (stereo not given) | -20% | 40µM* | 71µM* | 18% | -7% | ?
COc1cn(CC(=O)Nc2ccc(C)cc2C)c(CN2CCCCC2)cc1=O | . | . | -3%[59 µM] | 21% | -2% | -3%
